Experimental data as given in PubChem BioAssay (NCI).
Compounds without any hit were thinned out: in the full panel of roughly 83,000, 20% have a hit.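 Plates (96-well) were seeded with cells, treated with compound at one concentration, and incubated for 48 hours before percent growth was determined.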 A number with no mark means an inactive call. Active and inactive are the calls of the source.

The molecules below were run on NCI-H226 lung (assay: NCI-60 one-dose screen, 48 h (100 = growth as untreated, 0 = no growth, -100 = all killed)). Details: 10 µM unless noted.
Method: Growth inhibition of the NCI-H226 human Non-Small Cell Lung tumor cell line is measured as a screen for anti-cancer activity. Cells are grown in 96 well plates and exposed to the test compound for 48 hours. Compounds are tested at a single concentration, which is 10^-5 M for most compounds. The reported endpoint is percent growth (GI% or GIPRCNT), where numbers from 0 - 100% represent growth inhibition, and numbers from -100% - 0 represent cell death. For example, a value of 40 represents 60% growth inhibition. A value of 0 means no net growth occurred over the course of the experiment. A value of -40 indicates 40% of cells at the beginning of the experiment died by the end of the experiment. A value of -100 means all cells are dead at the end of the experiment.
NCI-60 Human Tumor Cell Lines Screen was performed using the standard one-dose NCI protocol, which is described in more detail at https://dtp.cancer.gov/discovery_development/nci-60/default.htm.
Compounds with GIPRCNT values below 10 were considered active. Activity score was based on GIPRCNT using the following formula: […]
Score is 0 for GIPRCNT values of 100 or above, 50 for GIPRCNT values of 0, and 100 for GIPRCNT values of -100.

Structure (SMILES) | growth
S=C(SSC(=S)N1CCOCC1)N1CCOCC1 | 94.5%
Cc1cc2nc(CC(=O)c3ccncc3)c(=O)[nH]c2cc1C | 87.4%
CCOc1ccc(C(CN2CCOCC2)C(C)=O)cc1OC (stereo not given) | 98.9%
CCC1C[N+]2=C(c3cc(OC)c(OC)cc3CC2)c2c1cc1n2CCc2cc(OC)c(OC)cc2-1 (stereo not given) | 65.7%
Oc1c(Cl)cc(Cl)cc1C(c1cc(Cl)cc(Cl)c1O)C(Cl)(Cl)Cl | 5.37% (active)
COc1ccc2nc3cc(Cl)ccc3c(NCCCCCN3CCCCC3)c2c1 | -39.8% (active)
OC(CSc1ccccc1)CN1CCN(c2ccc(Cl)cc2)CC1 (stereo not given) | 91.7%
Cc1ccccc1N=C(N)Nc1ccccc1C (tested in a mixture with another compound) | 97.1%
CCCCCCC1N=C(N)N=C(N)N1c1cccc(Cl)c1 (stereo not given) | 67.7%
CCCCCCCCCCCC1=NCCCN1CCCC | 103%
O=S(=O)(O)c1cnccn1 | 104%
NC(=S)N/N=C\c1nccc2c(C(F)(F)F)cccc12 | -0.105% (active)
CC(C)N=C(N)/N=C(\N)Nc1ccc2ccc3ccccc3c2c1 | -67.6% (active)
S=c1[nH]c2cc(Cl)ccc2s1 | 91.4%
COc1cc(NCc2ccc3nc(N)nc(N)c3c2C)cc(OC)c1OC (tested in a mixture with another compound) | 47.5%
CCCCCCCCCCCCN1C(C)=CS/C1=C\C=C\c1scc(C)[n+]1CCCCCCCCCCCC | 40.6%
COc1ccc2c(c1OC)OCC(CN(C)C)C2=O (stereo not given) | 97.6%
C=C(C(N)=O)C(N)C(=O)O (stereo not given) | 112%
CCNc1nnnn1CC | 102%
COC(=O)c1cc([N+](=O)[O-])cc([N+](=O)[O-])c1Cl | 102%

Structure (SMILES) | growth
CSc1nc(C)c(C(=O)CCN2CCN(c3ccccn3)CC2)s1 | 107%
CCCN(CCC)C(=O)c1ccc(C)cc1 | 81.2%
C/C(=N\NC(=S)N1CC2CCC(CC2)C1)c1ccccn1 | 11.7%
Nc1ccc(-c2ccc(N)c(S(=O)(=O)O)c2)cc1S(=O)(=O)O | 119%
O=C(c1ccccc1)C(Br)C(Br)c1ccccc1 (stereo not given) | 109%
Cc1cccc2c(N)c3ccccc3nc12 | -9.22% (active)
O=C(Nc1ccc(Cl)c(Cl)c1)OCc1ccco1 | 63.9%
S=C1SCN(Cc2cccs2)CN1Cc1cccs1 | 104%
O=C(O)c1cc2c(s1)C(=O)c1sccc1C2=O | 103%
Cc1ccc(/C=C2\CNC/C(=C\c3ccc(C)cc3)C2=O)cc1 | -63.2% (active)
CCCCCCCCCCCC[N+]1(CCCCCCCCCCCC)CCCC(C)C1 (stereo not given) | -77% (active)
CN1CSC(=S)N(Cc2ccccc2)C1 | 104%
N#Cc1c2ccccc2nc2ccccc12 | 93.8%
CC(C)=CCCC(C)C1=C(O)C(=O)C(C)=CC1=O (stereo not given) | 94.8%
O=C(c1ccccc1)c1ccc(O)c2ncccc12 | 29.3%
CC(C)(C)c1ccc(O)c(Br)c1 | 92.5%
O=[N+]([O-])C=C(c1ccccc1)c1ccccc1 | 88.6%
O=[N+]([O-])/C(=C/c1ccccc1)c1ccccc1 | 97.5%
O=C1Nc2ccc(Br)cc2C1=O | 93.3%
O=C(Nc1cccc(C(F)(F)F)c1)Oc1ccc(Cl)c2cccnc12 | 86.3%
